{"source": "PubChem BioAssay (NCATS)", "note": "Calls of active or inactive are those of the source. Calls follow the shape of the dose curve; as a rule, active = well fitted curve in the direction sought with a large enough effect; inactive = no such curve, though single readings can be large or run the other way.", "data": [{"experiment": "qHTS for small molecule inhibitors of Yes1 kinase: Counter Assay (AID 686950);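 also: no kinase present so only ADP-Glo detection of a fixed ADP amount is tested; luminescence from ADP-Glo reporting ADP in a fixed ATP and ADP mixture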", "settings": "series mostly up to 76.9 µM", "method_in_brief": "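Measuring interference with ADP-Glo, the assay ran 60 min at room temperature on an ATP/ADP mix lacking enzyme. Values were normalized to ATP-plus-ADP (maximum) and ATP-only (minimum) DMSO controls.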", "values": [{"smiles": "Cc1ccc2[nH]c(O)c(N=Nc3ccc(S(N)(=O)=O)cc3)c2c1", "outcome": "inactive"}, {"smiles": "CC(C)(C)c1ccc(Oc2nccc(-c3c(-c4ccc(F)cc4)ncn3C3CCNCC3)n2)cc1", "outcome": "inactive"}, {"smiles": "OCc1ccc(-c2nc(-c3ccc4c(c3)OCO4)c(-c3ccccn3)[nH]2)cc1", "outcome": "inactive"}, {"smiles": "CC(=O)Nc1cccc(C#Cc2cncnc2Nc2ccc(OCc3cccc(F)c3)c(Cl)c2)c1", "outcome": "inactive"}, {"smiles": "COC(=O)Nc1nc2ccc(Oc3cccc(NC(=O)Nc4cc(C(F)(F)F)ccc4F)c3)cc2[nH]1", "outcome": "inactive"}, {"smiles": "CCN1CCC(CC(=O)Nc2n[nH]c3nnc(-c4cccc(F)c4F)cc23)CC1", "outcome": "inactive"}, {"smiles": "COc1ccc2ncn(-c3cc(OC(C)c4ccccc4C(F)(F)F)c(C(N)=O)s3)c2c1", "note": "(stereo not given)", "outcome": "inactive"}, {"smiles": "NC(=O)c1cc(-c2ccc(F)cc2)cc(-c2ccncc2)c1N", "outcome": "inactive"}, {"smiles": "CCOc1ccc2c(-c3ccnc(Nc4cc(OC)cc(C(F)(F)F)c4)n3)cnn2n1", "outcome": "inactive"}, {"smiles": "O=C(Nc1ccc(Oc2ccc3nc(NC(=O)c4ccccc4)[nH]c3c2)cc1)Nc1cc(C(F)(F)F)ccc1F", "outcome": "inactive"}, {"smiles": "O=S(=O)(CCNCc1ccc(-c2ccc3ncnc(Nc4ccc(OCc5cccc(F)c5)c(Cl)c4)c3c2)o1)c1ccccc1", "outcome": "inactive"}, {"smiles": "Fc1cccc(COc2ccc(Nc3ncnc4cc(-c5ccc[nH]5)sc34)cc2Cl)c1", "outcome": "inactive"}, {"smiles": "COc1cc(N2CCN(C(C)C)CC2)ccc1Nc1nc(Nc2cccc3ncccc23)c2cc[nH]c2n1", "outcome": "inactive"}, {"smiles": "Cc1cccc(Nc2ncc(-c3ccccc3)o2)c1", "outcome": "inactive"}, {"smiles": "NS(=O)(=O)c1ccc(-c2cc3ccncc3cc2OCc2ccccc2)cc1", "outcome": "inactive"}, {"smiles": "O=C1NC(=O)C(c2ccccc2)=C1Nc1ccccc1", "outcome": "inactive"}, {"smiles": "COc1ccc2cc(-c3c(-c4ccncc4)nc(-c4ccc(S(C)=O)cc4)n3C)ccc2c1", "note": "(stereo not given)", "outcome": "inactive"}, {"smiles": "CN1CCC(C(=O)Nc2n[nH]c3nnc(-c4ccccc4)cc23)CC1", "outcome": "inactive"}, {"smiles": "CC(C)c1ccc2c(N=Nc3ccc(S(N)(=O)=O)cc3)c(O)[nH]c2c1", "outcome": "inactive"}, {"smiles": "CN(c1ccc(NC(=O)NCCN2CCOCC2)cc1)c1ccnc(Nc2ccc(CS(C)(=O)=O)cc2)n1", "outcome": "inactive"}, {"smiles": "c1cc(-c2cnn3nc(N4CCOCC4)ccc23)nc(NC2CC2)n1", "outcome": "inactive"}, {"smiles": "COC(=O)Nc1nc2ccc(Oc3ccc(NC(=O)Nc4ccccc4)cc3)cc2[nH]1", "outcome": "inactive"}, {"smiles": "CCN1CCC(C(=O)Nc2n[nH]c3nnc(-c4cccc(F)c4F)cc23)CC1", "outcome": "inactive"}, {"smiles": "CCn1c(-c2nonc2N)nc2c(C#CC(C)(C)O)nc(OCC(N)c3ccccc3)cc21", "note": "(stereo not given)", "outcome": "inactive"}, {"smiles": "FC(F)(F)c1cccc(Nc2nccc(-c3cnn4nc(-c5ccccc5)ccc34)n2)c1", "outcome": "inactive"}, {"smiles": "NC(=O)c1sc(-n2cnc3ccc(C(F)(F)F)cc32)cc1OCc1ccccc1Br", "outcome": "inactive"}, {"smiles": "COc1cc2c(cc1Nc1nc(N3CCc4ccccc43)c3cc[nH]c3n1)N(C(=O)CN(C)C)CC2", "outcome": "inactive"}, {"smiles": "CC(Oc1cc(-n2cnc3ccc(OCC(O)CO)cc32)sc1C(N)=O)c1ccccc1Cl", "note": "(stereo not given)", "outcome": "inactive"}, {"smiles": "CN(C)CCOc1ccc(-c2cc(-c3ccc4c(c3)CCC4=NO)c(-c3ccncc3)o2)cc1", "outcome": "inactive"}, {"smiles": "COc1ccc2nc3c4nc5ccc(OC)cc5c4c4c(=O)[nH]c(=O)c4c3c2c1", "outcome": "inactive"}, {"smiles": "COc1cc(N2CCN(C(C)C)CC2)ccc1Nc1nc(Nc2ccc(F)cc2C(N)=O)c2cc[nH]c2n1", "outcome": "inactive"}, {"smiles": "c1cnn2ncc(-c3ccnc(Nc4ccc5c(c4)OCCO5)n3)c2c1", "outcome": "inactive"}, {"smiles": "O=C(Nc1n[nH]c2nc(-c3ccc(O)cc3)c(Br)cc12)C1CC1", "outcome": "inactive"}, {"smiles": "CCn1c(-c2nonc2N)nc2cncc(C(=O)NCCNC)c21", "outcome": "inactive"}, {"smiles": "O=C1NC(=O)C(c2ccccc2Cl)=C1Nc1cc(Cl)c(O)c(Cl)c1", "outcome": "inactive"}, {"smiles": "CC1=C(C(=O)Nc2ccc3n[nH]c(C)c3c2)C(c2ccc(C(F)(F)F)cc2)CC(=O)N1", "note": "(stereo not given)", "outcome": "inactive"}, {"smiles": "O=C(Nc1n[nH]c2cc(-c3ccc(F)cc3)ccc12)C1CC1", "outcome": "inactive"}, {"smiles": "O=C1NC(=O)C(c2cccc([N+](=O)[O-])c2)=C1Nc1cc(Cl)c(O)c(Cl)c1", "outcome": "inactive"}, {"smiles": "COc1ccccc1Oc1nccc(-c2c(-c3ccc(F)cc3)ncn2C2CCNCC2)n1", "outcome": "inactive"}, {"smiles": "O=C(Nc1n[nH]c2nnc(-c3cccnc3)cc12)C1CC1", "outcome": "inactive"}]}]}
